# Data from the supplement of paper PMC8728848.
# The sample as a whole holds a higher share of the strongest signals than the screen did.
# B1: Vd7LysM (Verticillium dahliae) (protein)
# chain: RRGPEPKYPPAAGTSSYCSYWVDYEGDKSCSRVLEDNVVVLKDFARWNPTVGADCSGIKAGNSYCVEAFGEPEPIEVTTTTRAATTTTQPTATTTTFANGIATPQPTQSGMVTNCNKFHWIAEGVSCSQVISFQKITLADFVKWNPSVKSDCSGMWAGVNVCVGVVGSSTDTAKPTTTAPSNGVVTPQPTQPSMVTNCNKFHWIAKGVTCQQVISYQKISLADFVKWNPSVLSDCSGMWAEVQVCVGVIGSTPTTLATTTTTAGNGVSTPLPTQPGMVTNCAKFHWVAKGVTCNQIYSFQKITLEQFVSYNPTVKSDCSGMQAEVQVCVGLIAGTTPTTTRPPTTTAPGNGVSTPQPTQPGMVTNCAKFHWVAKGVTCNQIYSFQKITLEQFVSFNPTVKSDCTGMQAEVNVCVGLIGGNPTPTQTGNGIATPTPIQPGMVSNCKKFHWIAQGVTCQQVISFQKITLADFVKWNTGVGSDCRTMWAETNVCVGV
# Tests used:
# Test in all cases: glycan array binding signal (z-score within array); higher = stronger binding
# Details in all cases: glycan notation: IUPAC condensed, linker removed
# [1] = target: Fuc(a1-2)Gal(b1-3)GalNAc(a1-3)[Fuc(a1-2)]Gal(b1-4)GlcNAc
# Method in brief: (§1)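 Negative Z-scores can be read as non-binding. The Z-score is calculated within each array and then averaged across arrays of one protein sequence at different concentrations or buffers and across linkers. Arrays, 3228 in all, were curated from the Consortium for Functional Glycomics database and kept only where the protein sequence was available.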
# [2] = target: Fuc(a1-2)Gal(b1-3)GlcNAc(b1-3)[Gal(b1-4)GlcNAc(b1-6)]Gal(b1-4)Glc
# Method in brief: as §1
# [3] = target: Fuc(a1-2)Gal(b1-3)[Fuc(a1-4)]GlcNAc(b1-3)[Gal(b1-4)GlcNAc(b1-6)]Gal(b1-4)Glc
# Method in brief: as §1
# Fuc(a1-2)Gal(b1-4)Glc6S = target: Fuc(a1-2)Gal(b1-4)Glc6S
# Method in brief: as §1
# [4] = target: Fuc(a1-2)Gal(b1-4)GlcNAc(b1-2)Man(a1-3)[Fuc(a1-2)Gal(b1-4)GlcNAc(b1-2)Man(a1-6)]Man(b1-4)GlcNAc(b1-4)GlcNAc
# Method in brief: as §1
# [5] = target: Fuc(a1-2)Gal(b1-4)GlcNAc(b1-2)[Fuc(a1-2)Gal(b1-4)GlcNAc(b1-4)]Man(a1-3)[Fuc(a1-2)Gal(b1-4)GlcNAc(b1-2)Man(a1-6)]Man(b1-4)GlcNAc(b1-4)GlcNAc
# Method in brief: as §1
# [6] = target: Fuc(a1-2)Gal(b1-4)GlcNAc(b1-3)Gal(b1-4)GlcNAc(b1-2)Man(a1-3)[Fuc(a1-2)Gal(b1-4)GlcNAc(b1-3)Gal(b1-4)GlcNAc(b1-2)Man(a1-6)]Man(b1-4)GlcNAc(b1-4)GlcNAc
# Method in brief: as §1
# [7] = target: Fuc(a1-2)Gal(b1-4)GlcNAc(b1-3)Gal(b1-4)GlcNAc(b1-3)Gal(b1-4)GlcNAc
# Method in brief: as §1
# [8] = target: Fuc(a1-2)Gal(b1-4)GlcNAc(b1-6)GalNAc
# Method in brief: as §1
# [9] = target: Fuc(a1-2)[GalNAc(a1-3)]Gal(b1-4)GlcNAc(b1-3)Gal(b1-4)GlcNAc
# Method in brief: as §1
# [10] = target: Fuc(a1-2)[GalNAc(b1-3)]Gal
# Method in brief: as §1
# [11] = target: Fuc(a1-3)[Gal(b1-4)]Glc6S
# Method in brief: as §1
# [12] = target: Fuc(a1-3)[Gal(b1-4)]GlcNAc
# Method in brief: as §1
# [13] = target: Fuc(a1-3)[Gal3S(b1-4)]GlcNAc6S
# Method in brief: as §1
# [14] = target: Gal(a1-3)[Gal(a1-4)]Gal(b1-4)GlcNAc
# Method in brief: as §1
# Gal(a1-4)Gal(b1-4)Glc = target: Gal(a1-4)Gal(b1-4)Glc
# Method in brief: as §1
# Gal(a1-4)GlcNAc = target: Gal(a1-4)GlcNAc
# Method in brief: as §1
# Gal(a1-6)Glc = target: Gal(a1-6)Glc
# Method in brief: as §1
# [15] = target: Gal(b1-3)GalNAc(b1-4)Gal(b1-4)Glc
# Method in brief: as §1
# Gal(b1-3)GlcNAc = target: Gal(b1-3)GlcNAc
# Method in brief: as §1
# [16] = target: Gal(b1-3)[Fuc(a1-4)]GlcNAc
# Method in brief: as §1
# [17] = target: Gal(b1-3)[Fuc(a1-4)]GlcNAc(b1-3)Gal(b1-3)[Fuc(a1-4)]GlcNAc
# Method in brief: as §1
# [18] = target: Gal(b1-3)[Neu5Ac(a2-6)]GlcNAc(b1-4)Gal(b1-4)Glc
# Method in brief: as §1
# Gal(b1-4)Glc6S = target: Gal(b1-4)Glc6S
# Method in brief: as §1
# [19] = target: Gal(b1-4)GlcNAc(b1-2)Man(a1-3)[Gal(b1-4)GlcNAc(b1-2)Man(a1-6)][Gal(b1-4)GlcNAc(b1-4)]Man(b1-4)GlcNAc(b1-4)[Fuc(a1-6)]GlcNAc
# Method in brief: as §1
# [20] = target: Gal(b1-4)GlcNAc(b1-3)Gal(b1-4)GlcNAc(b1-2)[Gal(b1-4)GlcNAc(b1-3)Gal(b1-4)GlcNAc(b1-6)]Man(a1-6)[Gal(b1-4)GlcNAc(b1-3)Gal(b1-4)GlcNAc(b1-2)Man(a1-3)]Man(b1-4)GlcNAc(b1-4)[Fuc(a1-6)]GlcNAc
# Method in brief: as §1
# [21] = target: Gal(b1-4)GlcNAc(b1-3)Gal(b1-4)GlcNAc(b1-3)Gal(b1-4)GlcNAc(b1-3)Gal(b1-4)GlcNAc(b1-3)Gal(b1-4)GlcNAc(b1-2)[Gal(b1-4)GlcNAc(b1-3)Gal(b1-4)GlcNAc(b1-3)Gal(b1-4)GlcNAc(b1-3)Gal(b1-4)GlcNAc(b1-3)Gal(b1-4)GlcNAc(b1-6)]Man(a1-6)[Gal(b1-4)GlcNAc(b1-3)Gal(b1-4)GlcNAc(b1-3)Gal(b1-4)GlcNAc(b1-3)Gal(b1-4)GlcNAc(b1-3)Gal(b1-4)GlcNAc(b1-2)Man(a1-3)]Man(b1-4)GlcNAc(b1-4)[Fuc(a1-6)]GlcNAc
# Method in brief: as §1
# Gal4S6S(b1-4)GlcNAc = target: Gal4S6S(b1-4)GlcNAc
# Method in brief: as §1
# [22] = target: GalNAc(a1-3)GalNAc(b1-3)Gal(a1-4)Gal(b1-4)GlcNAc
# Method in brief: as §1
# [23] = target: GalNAc(b1-4)GlcNAc(b1-2)Man(a1-3)[GalNAc(b1-4)GlcNAc(b1-2)Man(a1-6)]Man(b1-4)GlcNAc(b1-4)GlcNAc
# Method in brief: as §1
# GalNAc(b1-6)GalNAc = target: GalNAc(b1-6)GalNAc
# Method in brief: as §1
# GalNAc6S(b1-4)GlcNAc = target: GalNAc6S(b1-4)GlcNAc
# Method in brief: as §1
# [24] = target: Glc(a1-4)Glc(a1-4)Glc(a1-4)Glc
# Method in brief: as §1
# Glc(b1-6)Glc = target: Glc(b1-6)Glc
# Method in brief: as §1
# [25] = target: GlcNAc(a1-4)Gal(b1-3)GlcNAc
# Method in brief: as §1
# [26] = target: GlcNAc(a1-4)Gal(b1-4)GlcNAc(b1-3)Gal(b1-4)[Fuc(a1-3)]GlcNAc(b1-3)Gal(b1-4)[Fuc(a1-3)]GlcNAc
# Method in brief: as §1
# [27] = target: GlcNAc(b1-3)Gal(b1-4)GlcNAc
# Method in brief: as §1
# [28] = target: GlcNAc(b1-3)Gal(b1-4)GlcNAc(b1-2)Man(a1-3)[GlcNAc(b1-3)Gal(b1-4)GlcNAc(b1-2)Man(a1-6)]Man(b1-4)GlcNAc(b1-4)GlcNAc
# Method in brief: as §1
# [29] = target: GlcNAc(b1-3)Gal(b1-4)GlcNAc(b1-3)Gal(b1-4)GlcNAc(b1-2)[GlcNAc(b1-3)Gal(b1-4)GlcNAc(b1-3)Gal(b1-4)GlcNAc(b1-6)]Man(a1-6)[GlcNAc(b1-3)Gal(b1-4)GlcNAc(b1-3)Gal(b1-4)GlcNAc(b1-2)Man(a1-3)]Man(b1-4)GlcNAc(b1-4)[Fuc(a1-6)]GlcNAc
# Method in brief: as §1
# Kdn(a2-3)Gal(b1-3)GalNAc = target: Kdn(a2-3)Gal(b1-3)GalNAc
# Method in brief: as §1
# [30] = target: Neu5Ac(a2-3)Gal(b1-4)GlcNAc(b1-3)Gal(b1-3)GlcNAc
# Method in brief: as §1
# [31] = target: Neu5Ac(a2-3)Gal(b1-4)GlcNAc(b1-3)Gal(b1-4)GlcNAc(b1-2)Man(a1-3)[Neu5Ac(a2-3)Gal(b1-4)GlcNAc(b1-3)Gal(b1-4)GlcNAc(b1-2)Man(a1-6)]Man(b1-4)GlcNAc(b1-4)GlcNAc
# Method in brief: as §1
# [32] = target: Neu5Ac(a2-3)Gal(b1-4)[Fuc(a1-3)]GlcNAc(b1-2)Man
# Method in brief: as §1
# [33] = target: Neu5Ac(a2-3)Gal(b1-4)[Fuc(a1-3)]GlcNAc(b1-3)Gal(b1-4)GlcNAc
# Method in brief: as §1
# [34] = target: Neu5Ac(a2-6)Gal(b1-4)GlcNAc(b1-2)Man(a1-3)[Neu5Ac(a2-3)Gal(b1-4)GlcNAc(b1-2)Man(a1-6)]Man(b1-4)GlcNAc(b1-4)GlcNAc
# Method in brief: as §1
# [35] = target: Neu5Ac(a2-6)Gal(b1-4)GlcNAc6S
# Method in brief: as §1
# Neu5Ac(a2-8)Neu5Ac = target: Neu5Ac(a2-8)Neu5Ac
# Method in brief: as §1
# [36] = target: Neu5Ac(a2-8)Neu5Ac(a2-8)Neu5Ac
# Method in brief: as §1
# [37] = target: Neu5Ac9Ac(a2-6)Gal(b1-4)GlcNAc
# Method in brief: as §1
# [38] = target: Neu5Gc(a2-3)Gal(b1-4)GlcNAc
# Method in brief: as §1
# [39] = target: Neu5Gc(a2-3)Gal(b1-4)[Fuc(a1-3)]GlcNAc
# Method in brief: as §1
# [40] = target: Neu5Gc(a2-8)Neu5Ac(a2-3)Gal(b1-4)GlcNAc
# Method in brief: as §1
binder,measurement,setting,value
B1,glycan array binding signal (z-score),[1],-0.691
same,glycan array binding signal (z-score),[2],-0.772
same,glycan array binding signal (z-score),[3],-1.91
same,glycan array binding signal (z-score),Fuc(a1-2)Gal(b1-4)Glc6S,2.67
same,glycan array binding signal (z-score),[4],2.13
same,glycan array binding signal (z-score),[5],-0.492
same,glycan array binding signal (z-score),[6],0.254
same,glycan array binding signal (z-score),[7],3.25
same,glycan array binding signal (z-score),[8],0.512
same,glycan array binding signal (z-score),[9],1.94
same,glycan array binding signal (z-score),[10],0.38
same,glycan array binding signal (z-score),[11],0.721
same,glycan array binding signal (z-score),[12],-0.68
same,glycan array binding signal (z-score),[13],1.04
same,glycan array binding signal (z-score),[14],-0.317
same,glycan array binding signal (z-score),Gal(a1-4)Gal(b1-4)Glc,3.04
same,glycan array binding signal (z-score),Gal(a1-4)GlcNAc,0.386
same,glycan array binding signal (z-score),Gal(a1-6)Glc,-1.58
same,glycan array binding signal (z-score),[15],2.86
same,glycan array binding signal (z-score),Gal(b1-3)GlcNAc,-0.186
same,glycan array binding signal (z-score),[16],-0.618
same,glycan array binding signal (z-score),[17],1.63
same,glycan array binding signal (z-score),[18],-0.885
same,glycan array binding signal (z-score),Gal(b1-4)Glc6S,0.592
same,glycan array binding signal (z-score),[19],-0.393
same,glycan array binding signal (z-score),[20],2.56
same,glycan array binding signal (z-score),[21],4.04
same,glycan array binding signal (z-score),Gal4S6S(b1-4)GlcNAc,0.198
same,glycan array binding signal (z-score),[22],0.706
same,glycan array binding signal (z-score),[23],-1.23
same,glycan array binding signal (z-score),GalNAc(b1-6)GalNAc,0.192
same,glycan array binding signal (z-score),GalNAc6S(b1-4)GlcNAc,0.22
same,glycan array binding signal (z-score),[24],0.035
same,glycan array binding signal (z-score),Glc(b1-6)Glc,-1.06
same,glycan array binding signal (z-score),[25],-0.658
same,glycan array binding signal (z-score),[26],1.23
same,glycan array binding signal (z-score),[27],0.117
same,glycan array binding signal (z-score),[28],2.67
same,glycan array binding signal (z-score),[29],2.72
same,glycan array binding signal (z-score),Kdn(a2-3)Gal(b1-3)GalNAc,3.09
same,glycan array binding signal (z-score),[30],1.03
same,glycan array binding signal (z-score),[31],2.5
same,glycan array binding signal (z-score),[32],-0.307
same,glycan array binding signal (z-score),[33],0.427
same,glycan array binding signal (z-score),[34],0.213
same,glycan array binding signal (z-score),[35],0.8
same,glycan array binding signal (z-score),Neu5Ac(a2-8)Neu5Ac,-0.418
same,glycan array binding signal (z-score),[36],-0.119
same,glycan array binding signal (z-score),[37],2.97
same,glycan array binding signal (z-score),[38],0.306
same,glycan array binding signal (z-score),[39],0.377
same,glycan array binding signal (z-score),[40],-0.354
